Screening results: PubChem, The Scripps Research Institute Molecular Screening Center
This is a sample that favours compounds with a hit; in the whole collection about 1.8% have one here.
GSTO1 inh: counter-screen for RBBP9 inhibitors: inhibitors of human GSTO1; inhibition, % at 5.96 µM; AID 1974; recombinant GSTO1, activity-based probe fluorescence polarization; actives 1.1% (n = 300,000);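 active means inhibition above the campaign mean inhibition plus 3 SD, cut at about 35% in these data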
PAD4 inh: blocks human protein arginine deiminase 4; Q9UM07; recombinant PAD4, RCA probe fluorescence polarization; inhibition, % at 6.36 µM; actives 0.41% (n = 330,000);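 active means percent inhibition above a cutoff equal to the mean of all tested compounds plus 3 SD, cut at about 15% in these data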
PME-1 inh: blocks human protein phosphatase methylesterase 1; actives 0.53% (n = 320,000); AID 2130; inhibition, % at 5.9 µM; recombinant PME-1, FP-Rh probe fluorescence polarization;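 active means inhibition above the campaign mean of all compounds plus 3 SD, cut at about 26% in these data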;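 further: competitive labeling of PME-1 active site by serine hydrolase directed probe; inhibitors block probe labeling so polarization falls and inhibition rises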
LYPLA2 inh: blocks human lysophospholipase 2, a PME1 counter-screen | AID 2177 | inhibition, % at 5.9 µM | actives 0.38% (n = 320,000) | O95372 | recombinant LYPLA2, FP-Rh probe fluorescence polarization;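 active means inhibition above the screen-wide mean plus 3 SD, limit set per campaign, cut at about 26% in these data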
Target sequence (O95372 whole entry, looked up): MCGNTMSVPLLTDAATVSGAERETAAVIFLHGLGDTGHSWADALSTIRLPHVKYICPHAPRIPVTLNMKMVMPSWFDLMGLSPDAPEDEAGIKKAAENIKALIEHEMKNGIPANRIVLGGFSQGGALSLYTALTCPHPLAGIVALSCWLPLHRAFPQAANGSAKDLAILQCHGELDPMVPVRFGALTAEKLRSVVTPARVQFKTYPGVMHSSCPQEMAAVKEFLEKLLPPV
Fam108B inh: counter-screen for RBBP9 inhibitors: inhibitors of mouse Fam108B; recombinant Fam108B, FP-Rh probe fluorescence polarization; inhibition, % at 9.51 µM; actives 0.33% (n = 300,000);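 active means inhibition above the screen mean inhibition plus 3 SD, computed separately per campaign, cut at about 18% in these data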;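 further: inhibitors lower polarization as less probe binds the enzyme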
LYPLA1 counter: blocks human lysophospholipase 1, a PME1 counter-screen; recombinant LYPLA1, FP-Rh probe fluorescence polarization; inhibition, % at 5.9 µM; actives 0.16% (n = 320,000);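 active means inhibition above the mean of all tested compounds plus 3 SD, set per campaign, cut at about 14% in these data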;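 further: inhibitors block serine hydrolase probe labeling of LYPLA1 so polarization falls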
Target sequence (O75608 whole entry, looked up): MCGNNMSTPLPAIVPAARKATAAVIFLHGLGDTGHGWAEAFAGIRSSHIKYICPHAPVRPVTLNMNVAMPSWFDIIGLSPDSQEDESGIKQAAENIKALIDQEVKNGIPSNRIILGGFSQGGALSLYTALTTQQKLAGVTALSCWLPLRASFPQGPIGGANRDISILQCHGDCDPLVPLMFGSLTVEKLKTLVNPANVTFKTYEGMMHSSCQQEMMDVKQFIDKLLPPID
GSTO1 confirm: confirmation of human GSTO1 inhibitors. shares compounds with GSTO1 inh. recombinant GSTO1, probe fluorescence polarization. inhibition, % at 5.96 µM. actives 54% (n = 2,400);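 active means inhibition above the primary screen's cutoff, its mean inhibition plus 3 SD, cut at about 35% in these data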;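 further: loss of polarization as inhibitors block binding of rhodamine sulfonate ester activity probe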
GSTO1 recomb ABPP: blocks recombinant human glutathione S-transferase omega 1 | shares compounds with GSTO1 inh | recombinant GSTO1, gel ABPP SE-Rh probe fluorescence | inhibition, % at 1 µM | actives 30% (n = 130);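 active means inhibition of the enzyme GSTO1 above about 75%, limit read from the data; inactive means inhibition below that limit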
Numbers stand for hits; – = inactive; · = no result shown.

SMILES	GSTO1 inh	PAD4 inh	PME-1 inh	LYPLA2 inh	Fam108B inh	LYPLA1 counter	GSTO1 confirm	others
CCOC(=O)c1c(C)n(-c2ccc(C)cc2)c2c(CC(C)=O)c(Br)c(OC)c(O)c12	–	–	–	–	–	–	·
CN(C)c1ccc(NS(=O)(=O)c2ccc(-c3csnn3)cc2)cc1	39	–	–	–	–	–	–
CCC(=O)Oc1ccc(C(=O)Nc2cccc(NC(=O)c3ccco3)c2)cc1	–	–	–	–	–	–	·
CCOc1ccc(-n2c(C)cc(C(=O)CCl)c2C)cc1	93.6	–	–	–	–	–	100.4
CS(=O)(=O)c1ccc2c(c1)sc1nc(=O)c(/C=C3/C=CC(=O)C(O)=C3)c(N)n12	43.6	–	–	–	–	–	–
CC1CCCCC1NC(=O)CN1C(=O)NC(C)(c2cc(F)ccc2F)C1=O (stereo unspecified)	·	–	–	–	·	–	·
C/C(=N\NS(=O)(=O)c1ccc(Cl)c([N+](=O)[O-])c1)c1cc2ccccc2o1	40.4	–	–	–	–	–	–
Cc1ccc(S(=O)(=O)c2c(N)n(CCCO)c3nc4ccccc4nc23)cc1	60	–	–	–	–	–	–
COc1ccc(Br)cc1-c1nc(CCl)cs1	72.5	–	–	–	–	–	97.1	GSTO1 recomb ABPP=–
Clc1ccc(-n2nnnc2CN2CCOCC2)cc1	–	–	–	–	–	–	·
O=C(CCl)Nc1cccc(Oc2ccccc2)c1	70.7	–	–	–	–	–	97.0
CCOC(=O)c1ccccc1NC1c2ccccc2C(=O)N1c1ccc(C)cn1 (stereo unspecified)	75.7	–	–	–	–	–	–
O=[N+]([O-])c1ccccc1C1Nc2cccc3cccc(c23)N1	48.6	–	–	–	–	–	–
O=C1CC(N2CCOCC2)=NN1c1ccc([N+](=O)[O-])cc1	48.2	–	–	–	–	–	–
Cc1noc(C)c1COc1ccc(C(=O)N2CCN(c3ccccc3F)CC2)cc1	–	–	–	–	–	–	·
O=C(c1cc(-c2cccnc2)nc2ccccc12)N1CCN(S(=O)(=O)c2cccs2)CC1	·	–	–	–	·	–	·
O=[N+]([O-])c1ccc(O)c2cccnc12	–	–	–	–	–	–	·
COc1ccc(NS(=O)(=O)c2ccc3oc(SC(C)C(N)=O)nc3c2)cc1 (stereo unspecified)	–	–	–	–	–	–	·
O=P(O)(Cc1ccccc1)Cc1ccccc1	46.6	–	–	–	–	–	–
CCCCn1c(NC(C)=O)c(C#N)c2nc3ccccc3nc21	–	–	–	–	–	–	·
Nc1c(C(=O)NCc2ccco2)sc2nc3c(cc12)C(=O)CCC3	47.5	–	–	–	–	–	–
COc1ccc(-c2ccc3c(c2)S(=O)(=O)c2cccc(C(=O)N4CCN(C5CCCCC5)CC4)c2C3=O)cc1OC	·	–	·	·	·	·	·
CC(C)=NOc1cc(NC(=O)CCl)cc([N+](=O)[O-])c1	80.0	–	–	–	–	–	99.5
O=C1CC(N(O)c2ccccc2)C(=O)N1c1ccc(Cl)c(Cl)c1 (stereo unspecified)	63.5	17.1	–	–	–	–	–
COC(=O)c1cc(C)cc(=O)o1	–	–	–	–	–	–	·
SMILES	GSTO1 inh	PAD4 inh	PME-1 inh	LYPLA2 inh	Fam108B inh	LYPLA1 counter	GSTO1 confirm	others
CCOc1ccccc1NC1c2ccccc2C(=O)N1c1ccc(C)cn1 (stereo unspecified)	–	–	–	–	–	–	·
Oc1ccc(NCc2ccccc2OCc2ccccc2F)cc1	73.7	–	–	–	–	–	–
COc1cccc(COc2ccc3c(C)c(Cc4ccccc4)c(=O)oc3c2)c1	–	–	–	–	–	–	·
Cc1ccc(NC(=O)CN2C(=O)N/C(=C/c3ccco3)C2=O)cc1	–	–	–	–	–	–	·
CC(=O)N(c1ccc2oc(=O)sc2c1)S(=O)(=O)c1cccs1	–	–	–	–	–	–	·
C/C(=N\NS(=O)(=O)c1ccc(C)c([N+](=O)[O-])c1)c1cc2ccccc2o1	–	–	–	–	–	–	·
COc1ccc(C)cc1N(CC(=O)NCCSCc1ccco1)S(=O)(=O)c1ccc(C)cc1	–	–	–	–	–	–	·
C/C(=N\NS(=O)(=O)c1ccc(Cl)c([N+](=O)[O-])c1)c1ccc(C)o1	49.3	–	–	–	–	–	–
